According to PubChem BioAssay (NCI):
The panel holds about 83,000 compounds, 20% with a hit somewhere; the sample as a whole holds those more often.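 Growth was measured after 48 h exposure to one concentration of compound in 96-well plates. Values under 10 count as active.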 Values without a mark were called inactive. The source made the active and inactive calls.

Each compound was assayed on U251 CNS (assay: NCI-60 one-dose screen, 48 h (100 = growth as untreated, 0 = no growth, -100 = all killed)). Conditions: 10 µM.
Cc1ccc(C(=O)N2C/C(=C/c3ccc(F)cc3)C(=O)/C(=C/c3ccc(F)cc3)C2)cc1 was tested, and the growth was 88.9%. Compound COc1cc(NC(=O)CCSc2nc3ccc(C)cc3c(=O)n2Cc2ccccc2)cc(OC)c1OC has a growth of 44.3%. In the case of O=C(Nc1cccc(-n2cc(-c3ccncc3)c(-c3cc(O)cc(Cl)c3)n2)c1)Nc1ccc(Cl)c(C(F)(F)F)c1, the growth is reported as -26.5% (active). With CCC(=O)N1C/C(=C/c2ccc(Br)cc2)C(=O)/C(=C/c2ccc(Br)cc2)C1 the growth was -81.4% (active). Compound COc1cc(Cl)cc(-c2nn(-c3cccc(NC(=O)c4ccc(N5CCOCC5)c(C(F)(F)F)c4)c3)cc2-c2ccncc2)c1 has a growth of 32.3%. With O=C(C[P+](c1ccccc1)(c1ccccc1)c1ccccc1)C[P+](c1ccccc1)(c1ccccc1)c1ccccc1 the growth was -91.8% (active). Nc1ccn(C2CC(O)C(CO)O2)c(=O)n1 (stereo not drawn) showed a growth of 105%. Work on COc1ccc(Nc2nc3ccc(NC(=O)NC4CCCCC4)cc3[nH]c2=O)cc1 yielded a growth of 86.2%. In the case of CC1(C)CCC(=NNC(N)=S)CC1, the growth is reported as 105%. With CCOC(=O)C1(CC(C)C)CCOC1=O (stereo not drawn) the growth was 95.2%. N#Cc1cc(-c2cc3ccccc3o2)oc1N was tested, and the growth was 3.63% (active). With COc1ccc(-c2nc3ncccn3c2-c2nnc(-c3ccsc3C)o2)cc1 the growth was 72.4%. With Oc1[nH]c2cc(Cl)ccc2c1/C=c1/ccc2c(c1)N=C(c1cc(F)cc(F)c1)N=2 the growth was 20.7%. For CCCCCCCCCCCC[n+]1ccc(C(N)=O)cc1, the growth was -3.1% (active). With COc1ccc2c(c1)O/C(=C\c1ncc([N+](=O)[O-])n1C)C2=O the growth was -12.6% (active). Work on N#Cc1cccc(OCc2nc(N)nc(N)c2-c2ccc(Cl)c(Cl)c2)c1 yielded a growth of 22%. Cc1cs/c(=N\NC(=O)c2cc(-c3cc4ccccc4o3)nn2-c2ccccc2)n1-c1ccccc1 gave a growth of 87.6%. In the case of CC1(C)OC2=C(CC1Br)C(=O)C(=O)c1ccccc12 (stereo not drawn), the growth is reported as -73.7% (active). Cc1occc1-c1nnc(SCC(=O)c2ccc(NC(=O)CC(C)C)cc2)o1 was tested, and the growth was 105%. In the case of CCN(CC)CCOc1nc2ccccc2c2c1-c1ccc(OC)cc1C2=O, the growth is reported as -10.8% (active). With COc1ccc(Nc2ncnc3c2c(SC)nn3-c2ccccc2)cc1 the growth was 84.1%. Work on O=C(CC(C(=O)c1ccccc1)N1CCOCC1)c1ccccc1 (stereo not drawn) yielded a growth of 88%. With COc1cc(-c2cc(/C=C/C(=O)c3ccc(Cl)c(Cl)c3)[nH]n2)cc(OC)c1OC the growth was 43.8%. Work on COc1ccc(-c2nc(-c3nc4ccc(OC)cc4[nH]3)cc3c2[nH]c2ccccc23)cc1 yielded a growth of 14.3%. In the case of O=C(O)c1ccc(P(=O)(O)O)c([N+](=O)[O-])c1, the growth is reported as 95.1%. COc1ccc2c(c1)O/C(=C\c1ccc([N+](=O)[O-])s1)C2=O gave a growth of 14.7%. For COc1ccc2c(c1)sc1nc(-c3ccccc3)c(-c3cccnc3)n12, the growth was 96.2%. Compound CCCCCC(=O)c1ccc(OCCCN2CCN(C(=O)OCC)CC2)cc1 has a growth of 98.2%. With CC(=O)n1c(-c2ccc(Cl)c(Cl)c2)cn(-c2ccc(Cl)cc2)c1=O the growth was 26.6%. C#Cc1ccc(-n2c(/C=C/c3ccc(O)cc3)nc3ncccc3c2=O)cc1 was tested, and the growth was 62.5%. c1ccc(CNc2ncnc3scc(-c4cccs4)c23)nc1 gave a growth of 75.7%. O=C(Nc1ccncc1)C(=O)c1cn(S(=O)(=O)c2cccc3ccccc23)c2ccccc12 was tested, and the growth was 80.7%. CCN(CC)Cc1cc(Nc2ccnc3cc(Cl)ccc23)ccc1OC gave a growth of 82%. O=C1Nc2ccc(Cl)cc2/C1=C\c1c(-c2ccc(Cl)cc2)nc2sc(C3CC3)nn12 was tested, and the growth was 52.6%. In the case of Cc1cc(N(CCCNc2ccnc3cc(Cl)ccc23)Cc2ccc3c(c2)OCO3)nc(N2CCOCC2)n1, the growth is reported as 5.18% (active). Work on c1ccc(CO[C@H]2CO[C@H]3[C@@H]2OC[C@H]3OCc2ccccc2)cc1 yielded a growth of 104%. Clc1cc2c(c(CSc3nc4ccccc4n4cccc34)c1)OCOC2 was tested, and the growth was 85.9%. For CCN(CC)CCOc1nc2ccc(OC)cc2c2c1-c1ccc(OC)cc1C2=O, the growth was -87.9% (active). For CCn1cc(C(=O)O)c(=O)c2cnc(N3CCCC3)nc21, the growth was 103%.

What follows are compounds tested on PC-3 prostate in the same assay as above. Conditions: 10 µM.
Compound Cc1ccc(C(=O)N2C/C(=C/c3ccc(F)cc3)C(=O)/C(=C/c3ccc(F)cc3)C2)cc1 has a growth of 85.2%. For COc1cc(NC(=O)CCSc2nc3ccc(C)cc3c(=O)n2Cc2ccccc2)cc(OC)c1OC, the growth was 83%. In the case of O=C(Nc1cccc(-n2cc(-c3ccncc3)c(-c3cc(O)cc(Cl)c3)n2)c1)Nc1ccc(Cl)c(C(F)(F)F)c1, the growth is reported as 5.34% (active). With CCC(=O)N1C/C(=C/c2ccc(Br)cc2)C(=O)/C(=C/c2ccc(Br)cc2)C1 the growth was -42.8% (active). In the case of COc1cc(Cl)cc(-c2nn(-c3cccc(NC(=O)c4ccc(N5CCOCC5)c(C(F)(F)F)c4)c3)cc2-c2ccncc2)c1, the growth is reported as 29.1%. O=C(C[P+](c1ccccc1)(c1ccccc1)c1ccccc1)C[P+](c1ccccc1)(c1ccccc1)c1ccccc1 was tested, and the growth was -77.7% (active). Work on Nc1ccn(C2CC(O)C(CO)O2)c(=O)n1 (stereo not drawn) yielded a growth of 99.4%. Compound COc1ccc(Nc2nc3ccc(NC(=O)NC4CCCCC4)cc3[nH]c2=O)cc1 has a growth of 94.7%. For CC1(C)CCC(=NNC(N)=S)CC1, the growth was 109%. With CCOC(=O)C1(CC(C)C)CCOC1=O (stereo not drawn) the growth was 93.3%. For N#Cc1cc(-c2cc3ccccc3o2)oc1N, the growth was -24.5% (active). COc1ccc(-c2nc3ncccn3c2-c2nnc(-c3ccsc3C)o2)cc1 showed a growth of 83.6%. Compound Oc1[nH]c2cc(Cl)ccc2c1/C=c1/ccc2c(c1)N=C(c1cc(F)cc(F)c1)N=2 has a growth of 13%. In the case of CCCCCCCCCCCC[n+]1ccc(C(N)=O)cc1, the growth is reported as -18.2% (active). In the case of COc1ccc2c(c1)O/C(=C\c1ncc([N+](=O)[O-])n1C)C2=O, the growth is reported as 7.52% (active). For N#Cc1cccc(OCc2nc(N)nc(N)c2-c2ccc(Cl)c(Cl)c2)c1, the growth was 27.5%. Cc1cs/c(=N\NC(=O)c2cc(-c3cc4ccccc4o3)nn2-c2ccccc2)n1-c1ccccc1 gave a growth of 114%. With CC1(C)OC2=C(CC1Br)C(=O)C(=O)c1ccccc12 (stereo not drawn) the growth was -16.8% (active). Work on Cc1occc1-c1nnc(SCC(=O)c2ccc(NC(=O)CC(C)C)cc2)o1 yielded a growth of 100%. For CCN(CC)CCOc1nc2ccccc2c2c1-c1ccc(OC)cc1C2=O, the growth was 7.51% (active). COc1ccc(Nc2ncnc3c2c(SC)nn3-c2ccccc2)cc1 showed a growth of 70.4%. Compound O=C(CC(C(=O)c1ccccc1)N1CCOCC1)c1ccccc1 (stereo not drawn) has a growth of 99.4%. For COc1cc(-c2cc(/C=C/C(=O)c3ccc(Cl)c(Cl)c3)[nH]n2)cc(OC)c1OC, the growth was 55%. Work on COc1ccc(-c2nc(-c3nc4ccc(OC)cc4[nH]3)cc3c2[nH]c2ccccc23)cc1 yielded a growth of 25.8%. O=C(O)c1ccc(P(=O)(O)O)c([N+](=O)[O-])c1 showed a growth of 97.7%. COc1ccc2c(c1)O/C(=C\c1ccc([N+](=O)[O-])s1)C2=O gave a growth of 14%. COc1ccc2c(c1)sc1nc(-c3ccccc3)c(-c3cccnc3)n12 was tested, and the growth was 88.9%. For CCCCCC(=O)c1ccc(OCCCN2CCN(C(=O)OCC)CC2)cc1, the growth was 78.7%. In the case of CC(=O)n1c(-c2ccc(Cl)c(Cl)c2)cn(-c2ccc(Cl)cc2)c1=O, the growth is reported as -31.2% (active). Work on C#Cc1ccc(-n2c(/C=C/c3ccc(O)cc3)nc3ncccc3c2=O)cc1 yielded a growth of 65.3%. c1ccc(CNc2ncnc3scc(-c4cccs4)c23)nc1 was tested, and the growth was 58.6%. O=C(Nc1ccncc1)C(=O)c1cn(S(=O)(=O)c2cccc3ccccc23)c2ccccc12 showed a growth of 68.5%. CCN(CC)Cc1cc(Nc2ccnc3cc(Cl)ccc23)ccc1OC showed a growth of 66.7%. O=C1Nc2ccc(Cl)cc2/C1=C\c1c(-c2ccc(Cl)cc2)nc2sc(C3CC3)nn12 gave a growth of 75.6%. Cc1cc(N(CCCNc2ccnc3cc(Cl)ccc23)Cc2ccc3c(c2)OCO3)nc(N2CCOCC2)n1 gave a growth of 27.1%. Compound c1ccc(CO[C@H]2CO[C@H]3[C@@H]2OC[C@H]3OCc2ccccc2)cc1 has a growth of 90.6%. In the case of Clc1cc2c(c(CSc3nc4ccccc4n4cccc34)c1)OCOC2, the growth is reported as 60.5%. In the case of CCN(CC)CCOc1nc2ccc(OC)cc2c2c1-c1ccc(OC)cc1C2=O, the growth is reported as -0.151% (active). Work on CCn1cc(C(=O)O)c(=O)c2cnc(N3CCCC3)nc21 yielded a growth of 102%.
